Records with an inconclusive call do not appear. Some structures have more than one record in an assay (separate samples or runs), and their calls can disagree. Calls of active or inactive are those of the source. The calls were made as follows, unless noted: active = hit-call score of the fitted dose curve at least 0.9, where 1 is the maximum; inactive = score below 0.9.

Experimental findings from PubChem BioAssay (EPA / NIEHS) are described below.

Read-out in assay [1]: solute carrier (SLC22A1), SLC22A1 (gene 6580)
The experiment in a line: LTEA_HepaRG_SLC22A1: Life Technologies and Expression Analysis (LTEA) Assay for solute carrier (SLC22A1) using HepaRG (AID 2283524). The following applies: mRNA level, 48 h; actives raise or lower the signal. The procedure, abridged:
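Transcript level of SLC22A1 quantified by qRT-PCR (normalized to three housekeeping genes) after 48 h chemical exposure of HepaRG cells, eight concentrations up to 100 µM, half-log steps, 0.5% DMSO vehicle. Gain or loss relative to DMSO fitted bidirectionally.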

Read-out in assay [2]: Pyruvate Dehydrogenase Kinase 4 (PDK4), PDK4 (gene 5166)
Nature of the assay: LTEA_HepaRG_PDK4: Life Technologies and Expression Analysis (LTEA) Assay for Pyruvate Dehydrogenase Kinase 4 (PDK4) using HepaRG (AID 2283525). The following applies: mRNA level, 48 h; actives raise or lower the signal. The method, boiled down: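 Readout is qRT-PCR of PDK4 transcript, normalized to three housekeeping genes, with bidirectional fitting against 0.5% DMSO vehicle. Differentiated HepaRG cells were treated 48 h in serum-free induction medium, duplicate wells, eight-point half-log series topping at 100 uM.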

Read-out in assay [3]: NAD(P)H dehydrogenase [quinone] 1 (NQO1), NQO1 (gene 1728)
Nature of the assay: LTEA_HepaRG_NQO1: Life Technologies and Expression Analysis (LTEA) Assay for NAD(P)H dehydrogenase [quinone] 1 (NQO1) using HepaRG (AID 2283526). To be noted: mRNA level, 48 h; actives raise or lower the signal. The procedure, abridged:
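In this assay, gene expression is read by qRT-PCR after 48 h exposure of HepaRG cells to eight concentrations (max 100 uM, half-log) in 0.5% DMSO. Each chemical runs in duplicate, and activity is scored relative to vehicle.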

Read-out in assay [4]: Nuclear factor erythroid 2-related factor 2 (Homo sapiens) (UniProt Q16236)
Nature of the assay: LTEA_HepaRG_NFE2L2: Life Technologies and Expression Analysis (LTEA) Assay for Nuclear factor erythroid 2-related factor 2 (NFE2L2) Transcription Factor using HepaRG (AID 2283527). To be noted: mRNA level, 48 h; actives raise or lower the signal. The method, boiled down:
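NFE2L2 transcript level was read by qRT-PCR (housekeeping ACTB/GAPDH/POLR2A normalisation) after 48 h chemical treatment of HepaRG in serum-free induction medium. Duplicate 8-point half-log curves, top 100 uM, 0.5% DMSO vehicle; up- or down-regulation fitted against vehicle.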

Read-out in assay [5]: succinate dehydrogenase complex iron sulfur subunit B (SDHB), SDHB (gene 6390)
Nature of the assay: LTEA_HepaRG_SDHB: Life Technologies and Expression Analysis (LTEA) Assay for succinate dehydrogenase complex iron sulfur subunit B (SDHB) using HepaRG (AID 2283528). The following applies: mRNA level, 48 h; actives raise or lower the signal. The procedure, abridged:
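HepaRG cells (~100,000/well, plated 48 h) exposed in duplicate for 48 h in serum-free induction medium to 8-point half-log series from 100 uM in 0.5% DMSO; mRNA by qRT-PCR normalised to ACTB, GAPDH, POLR2A; bidirectional fit versus DMSO.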

Read-out in assay [6]: Signal transducer and activator of transcription 3 (Homo sapiens) (UniProt P40763)
The experiment in a line: LTEA_HepaRG_STAT3: Life Technologies and Expression Analysis (LTEA) Assay for Signal transducer and activator of transcription (STAT3) using HepaRG (AID 2283529). The following applies: mRNA level, 48 h; actives raise or lower the signal. The method, boiled down: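 STAT3 transcript quantified by qRT-PCR against three housekeeping genes (ACTB, GAPDH, POLR2A), fitted both directions relative to DMSO. HepaRG cultures exposed 48 h to eight half-log concentrations, top 100 uM, 0.5% DMSO, serum-free induction medium.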

Read-out in assay [7]: solute carrier (SLCO1B1), SLCO1B1 (gene 10599)
The experiment in a line: LTEA_HepaRG_SLCO1B1: Life Technologies and Expression Analysis (LTEA) Assay for solute carrier (SLCO1B1) using HepaRG (AID 2283530). To be noted: mRNA level, 48 h; actives raise or lower the signal. The procedure, abridged: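 Differentiated human HepaRG cells, plated 48 h, switched to serum-free induction medium and exposed in duplicate for 48 h to 8 half-log concentrations (top 100 uM) in 0.5% DMSO. SLCO1B1 mRNA by TaqMan qRT-PCR, normalized to ACTB/GAPDH/POLR2A.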

Read-out in assay [8]: sulfotransferase 2A1 (SULT2A1), SULT2A1 (gene 6822)
Nature of the assay: LTEA_HepaRG_SULT2A1: Life Technologies and Expression Analysis (LTEA) Assay for sulfotransferase 2A1 (SULT2A1) using HepaRG (AID 2283531). The following applies: mRNA level, 48 h; actives raise or lower the signal. The method, boiled down:
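Differentiated human HepaRG cells in serum-free induction medium were exposed for 48 h to eight half-log concentrations (top 100 uM, 0.5% DMSO). SULT2A1 mRNA was measured by qRT-PCR, normalized to ACTB, GAPDH and POLR2A, and fitted bidirectionally against DMSO.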

Read-out in assay [9]: Transforming Growth Factor (TGFA), TGFA (gene 7039)
Nature of the assay: LTEA_HepaRG_TGFA: Life Technologies and Expression Analysis (LTEA) Assay for Transforming Growth Factor (TGFA) using HepaRG (AID 2283532). The following applies: mRNA level, 48 h; actives raise or lower the signal. The procedure, abridged:
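TGFA transcript quantified by qRT-PCR (Fluidigm arrays) against three housekeeping genes, after 48 hours chemical treatment of HepaRG cells. Top concentration 100 uM with half-log dilutions, 8 points, duplicates, 0.5% DMSO.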

Read-out in assay [10]: TIMP1, TIMP1 (gene 7076)
The experiment in a line: LTEA_HepaRG_TIMP1: Life Technologies and Expression Analysis (LTEA) Assay for TIMP1 using HepaRG (AID 2283534). To be noted: mRNA level, 48 h; actives raise or lower the signal. The method, boiled down:
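Differentiated human HepaRG cells in serum-free induction medium were exposed 48 h to chemicals (8 half-log concentrations, top 100 uM, 0.5% DMSO). TIMP1 mRNA was quantified by TaqMan qRT-PCR, normalized to ACTB/GAPDH/POLR2A; bidirectional fit versus DMSO.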

Read-out in assay [11]: Tumor necrosis factor receptor 1 (TNFRSF1A), TNFRSF1A (gene 7132)
The experiment in a line: LTEA_HepaRG_TNFRSF1A: Life Technologies and Expression Analysis (LTEA) Assay for Tumor necrosis factor receptor 1 (TNFRSF1A) using HepaRG (AID 2283535). To be noted: mRNA level, 48 h; actives raise or lower the signal. The method, boiled down:
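Differentiated human HepaRG cells were exposed in duplicate for 48 h in serum-free induction medium to eight concentrations (top 100 uM, half-log steps, 0.5% DMSO). TNFRSF1A mRNA was quantified by qRT-PCR, normalized to ACTB, GAPDH and POLR2A, then fitted bidirectionally against DMSO.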

Read-out in assay [12]: Thyroid Hormone Responsive (THRSP), THRSP (gene 7069)
The experiment in a line: LTEA_HepaRG_THRSP: Life Technologies and Expression Analysis (LTEA) Assay for Thyroid Hormone Responsive (THRSP) using HepaRG (AID 2283536). To be noted: mRNA level, 48 h; actives raise or lower the signal. The method, boiled down: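 THRSP transcript quantified by Fluidigm qRT-PCR against three housekeeping genes after 48 h chemical exposure of HepaRG cells in serum-free induction medium; eight-point half-log series, top 100 uM, 0.5% DMSO vehicle, duplicate wells.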

Read-out in assay [13]: Cellular tumor antigen p53 (Homo sapiens) (UniProt P04637)
The experiment in a line: LTEA_HepaRG_TP53: Life Technologies and Expression Analysis (LTEA) Assay for Tumor Protein P53 (TP53) using HepaRG (AID 2283537). To be noted: mRNA level, 48 h; actives raise or lower the signal. The procedure, abridged:
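Differentiated HepaRG cells in serum-free induction medium exposed 48 h in duplicate to 8 half-log concentrations, top 100 uM, 0.5% DMSO. TP53 mRNA by TaqMan qRT-PCR (Fluidigm), normalized to ACTB, GAPDH, POLR2A; fitted bidirectionally versus DMSO.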

Read-out in assay [14]: UDP glucuronosyltransferase (UGT1A1), UGT1A1 (gene 54658)
Nature of the assay: LTEA_HepaRG_UGT1A1: Life Technologies and Expression Analysis (LTEA) Assay for UDP glucuronosyltransferase (UGT1A1) using HepaRG (AID 2283538). The following applies: mRNA level, 48 h; actives raise or lower the signal. The procedure, abridged:
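mRNA induction or loss of UGT1A1, by TaqMan qRT-PCR, in duplicate HepaRG wells after 48 h exposure to half-log dilutions topping at 100 uM; DMSO (0.5%) served as baseline.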

Read-out in assay [15]: UDP glucuronosyltransferase (UGT1A6), UGT1A6 (gene 54578)
Nature of the assay: LTEA_HepaRG_UGT1A6: Life Technologies and Expression Analysis (LTEA) Assay for UDP glucuronosyltransferase (UGT1A6) using HepaRG (AID 2283539). To be noted: mRNA level, 48 h; actives raise or lower the signal. The method, boiled down: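 Human HepaRG cells were dosed for 48 h in serum-free induction medium with 0.5% DMSO vehicle, eight-point half-log series from 100 uM, in duplicate. UGT1A6 mRNA was measured by qRT-PCR, normalized to ACTB, GAPDH, POLR2A, and fitted bidirectionally against DMSO.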

Read-out in assay [16]: X-box binding protein 1 (XBP1), XBP1 (gene 7494)
The experiment in a line: LTEA_HepaRG_XBP1: Life Technologies and Expression Analysis (LTEA) Assay for X-box binding protein 1 (XBP1) using HepaRG (AID 2283540). The following applies: mRNA level, 48 h; actives raise or lower the signal. The procedure, abridged: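 Differentiated human HepaRG cells in serum-free induction medium were exposed in duplicate for 48 h to eight half-log concentrations up to 100 uM in 0.5% DMSO. XBP1 mRNA was quantified by qRT-PCR, normalised to ACTB, GAPDH and POLR2A, with bidirectional fitting against DMSO.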

Assay [17] can be described thus: LTEA_HepaRG_LDH_cytotoxicity: Cytotoxicity Assessment in the Life Technologies and Expression Analysis (LTEA) Assay (AID 2283563; active = hit-call score of the fitted dose curve at least 0.9, where 1 is the maximum). The procedure, abridged:
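Differentiated human HepaRG cells, plated 48 h beforehand, were switched to serum-free induction medium and exposed for 48 h to eight half-log concentrations (top 100 uM) in 0.5% DMSO. LDH was measured in spent medium; activity was fitted relative to DMSO vehicle.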

Assay [18] is described as follows: TOX21_p53_BLA_p2_viability: Viability Assessment in the Tox21 HCT-116 p53 Agonism Beta-lactamase Assay, Phase 2 (AID 2283591; active = hit-call score of the fitted dose curve at least 0.9, where 1 is the maximum;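 also: compound exposure lasted 16 h at 37 °C; actives lower the ATP signal meaning cytotoxicity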). The method, boiled down: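 Cytotoxicity readout: CellTiter-Glo ATP luminescence, 30 min at room temperature, after the beta-lactamase read. Cells were HCT116 exposed 16 h at 37C to compounds pin-transferred at 217-fold dilution from DMSO stocks.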

Sequence of Nuclear factor erythroid 2-related factor 2 (Homo sapiens) (Q16236 whole entry, looked up): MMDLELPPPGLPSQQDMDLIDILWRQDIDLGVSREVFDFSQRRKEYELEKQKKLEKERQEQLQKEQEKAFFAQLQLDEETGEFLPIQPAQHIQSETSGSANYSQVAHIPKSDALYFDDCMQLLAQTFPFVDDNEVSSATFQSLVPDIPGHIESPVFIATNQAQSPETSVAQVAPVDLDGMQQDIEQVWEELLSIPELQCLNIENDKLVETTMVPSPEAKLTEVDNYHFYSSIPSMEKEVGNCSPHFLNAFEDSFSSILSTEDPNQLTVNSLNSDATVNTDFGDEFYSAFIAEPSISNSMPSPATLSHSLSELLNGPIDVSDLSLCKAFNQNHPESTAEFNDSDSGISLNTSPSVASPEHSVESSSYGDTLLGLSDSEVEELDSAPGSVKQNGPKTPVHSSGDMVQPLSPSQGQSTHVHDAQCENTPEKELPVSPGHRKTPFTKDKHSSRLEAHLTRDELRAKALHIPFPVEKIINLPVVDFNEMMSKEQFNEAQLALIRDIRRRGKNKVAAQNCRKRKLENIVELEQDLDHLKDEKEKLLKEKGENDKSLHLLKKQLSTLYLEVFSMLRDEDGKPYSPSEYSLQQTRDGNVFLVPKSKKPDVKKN
Sequence of Cellular tumor antigen p53 (Homo sapiens) (P04637 whole entry, looked up): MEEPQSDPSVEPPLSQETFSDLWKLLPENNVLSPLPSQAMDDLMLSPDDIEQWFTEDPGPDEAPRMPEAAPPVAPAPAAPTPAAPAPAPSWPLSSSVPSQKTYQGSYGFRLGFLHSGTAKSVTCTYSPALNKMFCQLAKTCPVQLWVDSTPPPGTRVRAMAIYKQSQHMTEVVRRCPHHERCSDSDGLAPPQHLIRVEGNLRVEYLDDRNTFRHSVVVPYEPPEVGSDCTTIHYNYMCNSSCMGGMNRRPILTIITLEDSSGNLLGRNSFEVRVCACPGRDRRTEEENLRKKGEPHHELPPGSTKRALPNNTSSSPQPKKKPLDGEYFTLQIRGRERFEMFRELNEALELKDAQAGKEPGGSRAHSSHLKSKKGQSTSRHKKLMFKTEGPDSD
Sequence of Signal transducer and activator of transcription 3 (Homo sapiens) (P40763 whole entry, looked up): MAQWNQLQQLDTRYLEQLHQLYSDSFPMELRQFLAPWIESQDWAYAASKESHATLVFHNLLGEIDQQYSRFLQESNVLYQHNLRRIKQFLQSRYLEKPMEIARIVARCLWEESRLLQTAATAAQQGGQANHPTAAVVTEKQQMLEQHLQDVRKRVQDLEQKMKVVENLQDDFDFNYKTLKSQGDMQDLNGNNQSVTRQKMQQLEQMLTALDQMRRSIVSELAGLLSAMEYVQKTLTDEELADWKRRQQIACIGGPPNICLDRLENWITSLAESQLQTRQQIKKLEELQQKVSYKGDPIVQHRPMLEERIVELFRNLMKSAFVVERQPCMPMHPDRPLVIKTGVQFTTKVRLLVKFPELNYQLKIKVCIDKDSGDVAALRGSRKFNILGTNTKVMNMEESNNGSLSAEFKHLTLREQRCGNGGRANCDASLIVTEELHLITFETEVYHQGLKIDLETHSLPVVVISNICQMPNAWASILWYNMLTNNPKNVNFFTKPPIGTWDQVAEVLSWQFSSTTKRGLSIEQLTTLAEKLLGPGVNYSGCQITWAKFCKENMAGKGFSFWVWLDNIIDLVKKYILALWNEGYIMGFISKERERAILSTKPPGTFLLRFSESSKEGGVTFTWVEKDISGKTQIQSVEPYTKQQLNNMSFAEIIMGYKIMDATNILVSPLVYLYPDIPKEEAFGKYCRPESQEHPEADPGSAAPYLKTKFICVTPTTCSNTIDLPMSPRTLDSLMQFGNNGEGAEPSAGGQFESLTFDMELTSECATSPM

The term AC50 denotes the concentration giving half of the maximal activity seen. In the case of `ClC1=C(Cl)C2(Cl)C3C(Cl)C=CC3C1(Cl)C2(Cl)Cl` (centres undefined), the compound was classed as inactive in [1], in assay [3], in [5], in assay [6], in [7] and in assay [8]. The outcome in assay [9], in [10], in [11], in assay [12], in assay [15] and in assay [16] was inactive. In addition, the compound was classed as inactive in [17] and in [18]. The AC50 was 50 µM (active) in [2]; 8.87 µM (active) in [4]; 14.1 µM (active) in assay [13]; 2.86 µM (active) in assay [14]; 85.9 µM (active) in assay [18].

On to `CCCSC(=O)N(CCC)CCC`, for which the call in [1], in assay [2], in assay [3], in assay [4], in [5] and in [6] was inactive. Moreover, the call in [7], in assay [8], in assay [9], in assay [10], in assay [11] and in [12] was inactive. Moreover, the result in assay [13], in assay [14], in [15], in assay [16] and in assay [17] was inactive.

For the compound `Oc1ccccc1Cl`, the outcome in assay [1], in [2], in [3], in assay [4], in [5] and in assay [6] was inactive. Moreover, the outcome in [7], in [8], in assay [9], in assay [10], in [11] and in assay [12] was inactive. Further, the outcome in [13], in assay [14], in assay [15], in assay [16], in assay [17] and in assay [18] was inactive.
